The nature of assay [1]: qHTS assay to identify small molecule antagonists of the thyroid receptor (TR) signaling pathway - cell viability counter screen (AID 743064). Also: nearly all actives have a fitted effect of over 50% in size. Also: potency is read from the fitted curve at half-maximal effect. The method in brief: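 GH3.TRE-Luc cells, 4 h pre-plating; cpd + T3 1 nM final; 37 °C 23.5 h; CellTiter-Fluor 30 min; fluorescence read.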
(In general: Quantitative high-throughput screening tests each substance at several concentrations.)

A short description of assay [2]: qHTS assay to identify small molecule antagonists of the thyroid receptor (TR) signaling pathway (AID 743065). Also: nearly all actives have a fitted effect of over 55% in size. Also: potency is read from the fitted curve at half-maximal effect. The method in brief: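 Antagonism measured as loss of luciferase signal in GH3 cells stably carrying a TRE-luciferase reporter, co-treated with compound and T3 (1 nM final) for 23.5 h at 37 C. Viability was read in the same well by CellTiter-Fluor.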
Assay [3] relates to thyroid hormone receptor (rat, GH3 cells). Kind of assay: qHTS assay to identify small molecule agonists of the thyroid receptor (TR) signaling pathway (AID 743066; calls by dose curve).
For assay [4], the target named is Estrogen receptor (Homo sapiens) (UniProt P03372). Nature of the assay: qHTS assay to identify small molecule antagonists of the estrogen receptor alpha (ER-alpha) signaling pathway (AID 743069; active = well fitted curve in the direction sought with a large enough effect in the signal ratio in the repeat runs, not every such curve was filed as active; inconclusive = weak or mixed curves, or effect the other way; inactive = no such curve, though single readings can be large or run the other way; the % refers to the signal ratio). The method in brief: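 Fluorescence intensity from a beta-lactamase FRET substrate served as the read-out. Cells: HEK293 with stably integrated ER-alpha-UAS-bla reporter. Agonist 17beta-estradiol was co-added with compounds; incubation 18 hr at 37C, substrate 2 hr at room temperature.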
Chain of Estrogen receptor (Homo sapiens) (P03372 whole entry, looked up): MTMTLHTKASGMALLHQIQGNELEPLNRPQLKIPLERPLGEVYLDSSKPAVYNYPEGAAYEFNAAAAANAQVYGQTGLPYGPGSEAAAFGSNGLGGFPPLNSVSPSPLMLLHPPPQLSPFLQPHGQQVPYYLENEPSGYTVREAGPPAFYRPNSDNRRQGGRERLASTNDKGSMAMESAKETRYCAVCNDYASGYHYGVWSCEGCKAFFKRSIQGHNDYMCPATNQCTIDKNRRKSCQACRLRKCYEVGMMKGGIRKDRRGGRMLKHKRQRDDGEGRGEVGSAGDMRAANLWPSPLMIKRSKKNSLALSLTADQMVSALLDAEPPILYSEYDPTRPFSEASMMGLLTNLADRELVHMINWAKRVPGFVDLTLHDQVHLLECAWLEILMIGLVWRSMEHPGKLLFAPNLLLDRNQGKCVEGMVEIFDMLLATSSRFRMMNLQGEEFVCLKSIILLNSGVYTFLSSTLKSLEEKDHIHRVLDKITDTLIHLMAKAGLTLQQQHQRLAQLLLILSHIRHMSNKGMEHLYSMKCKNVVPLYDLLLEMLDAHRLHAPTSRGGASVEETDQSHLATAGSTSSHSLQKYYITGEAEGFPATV

Assay [5] is described as follows: qHTS assay to identify small molecule antagonists of the estrogen receptor alpha (ER-alpha) signaling pathway - cell viability counter screen (AID 743074; calls by dose curve; also: nearly all actives have a fitted effect of over 45% in size).
Assay [6] concerns the target Estrogen receptor (Homo sapiens) (UniProt P03372). Kind of assay: qHTS assay to identify small molecule agonists of the estrogen receptor alpha (ER-alpha) signaling pathway (AID 743075; calls by dose curve; also: potency is read from the fitted curve at half-maximal effect).
The target is the same in assay [7]. Kind of assay: qHTS assay to identify small molecule agonists of the estrogen receptor alpha (ER-alpha) signaling pathway using the BG1 cell line (AID 743079). Also: nearly all actives have a fitted effect of over 20% in size. Also: potency is read from the fitted curve at half-maximal effect. The conditions noted are these: BG1Luc4E2 cells, ERE-luciferase agonist, 22 h; activation: at 70.3 µM (top of the series).
A short description of assay [8]: qHTS assay to identify small molecule antagonists of the estrogen receptor alpha (ER-alpha) signaling pathway using the BG1 cell line - cell viability counter screen (AID 743081).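 Also: compound given together with 17beta-estradiol as the ER stimulus; nearly all actives have a fitted effect of over 45% in size.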
In another assay the target is Aromatase (Homo sapiens) (UniProt P11511). Kind of assay: qHTS assay to identify aromatase inhibitors (AID 743083). Also: nearly all actives have a fitted effect of over 55% in size.
Chain of Aromatase (Homo sapiens) (P11511 whole entry, looked up): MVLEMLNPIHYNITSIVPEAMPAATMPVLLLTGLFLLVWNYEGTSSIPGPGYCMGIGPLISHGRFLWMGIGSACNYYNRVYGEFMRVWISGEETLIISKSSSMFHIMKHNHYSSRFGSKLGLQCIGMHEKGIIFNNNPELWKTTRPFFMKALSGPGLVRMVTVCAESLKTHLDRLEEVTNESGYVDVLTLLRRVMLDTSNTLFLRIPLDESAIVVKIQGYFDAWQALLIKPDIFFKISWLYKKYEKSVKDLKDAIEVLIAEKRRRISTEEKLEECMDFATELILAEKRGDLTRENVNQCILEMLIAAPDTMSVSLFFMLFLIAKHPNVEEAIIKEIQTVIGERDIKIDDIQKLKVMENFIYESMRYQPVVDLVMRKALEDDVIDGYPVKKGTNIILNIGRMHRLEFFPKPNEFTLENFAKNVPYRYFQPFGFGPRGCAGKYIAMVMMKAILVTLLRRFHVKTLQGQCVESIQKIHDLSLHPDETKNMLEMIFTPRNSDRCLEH
A short description of assay [9]: qHTS assay to identify small molecule antagonists of the estrogen receptor alpha (ER-alpha) signaling pathway using the BG1 cell line (AID 743080; calls by dose curve;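 also: BG1 cells stimulated with 17beta-estradiol alongside compound; nearly all actives have a fitted effect of over 25% in size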). In outline: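 Quantitative HTS on the Tox21 10K library: BG1 cells with endogenous ER-alpha and ERE-luciferase reporter, 17beta-estradiol stimulation, 21.5 h compound exposure, luminescence endpoint with parallel fluorescence cytotoxicity counter-read.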

Calls of active or inactive are those of the source. Unless noted, calls follow the shape of the dose curve; as a rule, active = well fitted curve in the direction sought with a large enough effect in the repeat runs; inconclusive = weak or mixed curves; inactive = no such curve, though single readings can be large; an effect the other way counts as inactive or inconclusive.

In the case of `O=C(Cc1cccs1)N[C@@H]1C(=O)N2C(C(=O)[O-])=C(C[n+]3ccccc3)CS[C@H]12`, the Potency result in assay [1], in assay [2], in assay [3], in assay [4], in [5] and in assay [6] was “inactive” in each case. Further, the Potency entry (in assay [7]; in [8]; with Aromatase (Homo sapiens)) was “inactive” each time.
For the compound `O=S(=O)(O)CCCS(=O)(=O)O`, the Potency result in [1], in [2], in assay [3], in [4], in assay [5] and in [6] was “inactive” in each case. Besides, the Potency result (in assay [7]; in assay [8]; in the assay with Aromatase (Homo sapiens)) was “inactive” throughout.
As for `CC1(C)C(\C=C/C=C\C=C/C=C2/N(CCCCS(=O)(=O)O)c3ccc4ccccc4c3C2(C)C)=[N+](CCCCS(=O)(=O)[O-])c2ccc3ccccc3c21`, the Potency in [1] was 15 µM (active); in assay [2], 0.841 µM (active). Moreover, the Potency entry (in [3]; in [4]; in assay [5]; in assay [6]; in [7]; with Aromatase (Homo sapiens)) was “inactive” each time.
Turning to `NC(=O)Oc1ccc(Cc2ccccc2)cc1`, the Potency entry in assay [1], in [2], in assay [3], in assay [4], in assay [5] and in [8] was “inactive” in each case. Further, the Potency entry with Aromatase (Homo sapiens) was “inactive”. Moreover, the values for the Potency in assay [6] and in assay [7] were 26.8 µM [activator] (active) and 21.1 µM (active), respectively.
In the case of `O=C(c1cc2ccccc2o1)N1CCN(Cc2ccccc2)CC1`, the Potency result in [1], in [2], in assay [3], in assay [4], in assay [5] and in [6] was “inactive” each time. Besides, the Potency entry (in [7]; in assay [8]; with Aromatase (Homo sapiens)) was “inactive” in each case.
As for `O=C(NCCNCC(O)COc1ccc(O)cc1)N1CCOCC1` (centres undefined), the Potency entry in assay [1], in assay [2], in [3], in [4], in [5] and in assay [6] was “inactive” each time. The Potency result (in assay [7]; in [8]; with Aromatase (Homo sapiens)) was “inactive” each time.
As for `CN1CCN(C2=Nc3ccccc3Cc3ccccc32)CC1`, the values for the Potency in assay [1] and in assay [2] were 13.3 µM (active) and 23.7 µM (active), respectively. In addition, the Potency result in assay [3], in assay [4], in [5], in assay [6], in assay [7] and in [8] was “inactive” in each case. Moreover, the Potency entry with Aromatase (Homo sapiens) was “inactive”.
As to `CN(C(=O)CO)c1c(I)c(C(=O)NCC(O)CO)c(I)c(C(=O)NCC(O)CO)c1I` (centres undefined), the Potency result in assay [1], in assay [2], in assay [3], in [4], in assay [5] and in [6] was “inactive” each time. For the same compound, the Potency entry (in [7]; in [8]; with Aromatase (Homo sapiens)) was “inactive” each time.
In the case of `CC1=C(/C=C/C(C)=C/C=C/C(C)=C/C=C/C=C(C)/C=C/C=C(C)/C=C/C2=C(C)C(=O)CCC2(C)C)C(C)(C)CCC1=O`, the Potency result (in assay [1]; in assay [2]; in assay [3]; in assay [4]; in assay [5]; with Aromatase (Homo sapiens)) was “inactive” in each case. Also, the Potency in assay [6] was 26.8 µM [inconclusive] (active); in assay [7], 5.31 µM (active).
Consider `Nc1ncnc(Nc2ccc(Cl)cc2)n1`, for which the Potency result in assay [1], in assay [2], in assay [3], in [4], in assay [5] and in [6] was “inactive” each time. In addition, the Potency result with Aromatase (Homo sapiens) is “inactive”. In addition, the Potency in assay [7] was 23.7 µM (active).
For the compound `CC(C)(C)CC(C)(C)c1cc(Cc2cc(C(C)(C)CC(C)(C)C)cc(-n3nc4ccccc4n3)c2O)c(O)c(-n2nc3ccccc3n2)c1`, the Potency entry in assay [1], in assay [2], in assay [3], in assay [4], in assay [5] and in assay [6] was “inactive” in each case. Also, the Potency entry (in assay [9]; in assay [8]; in the assay with Aromatase (Homo sapiens)) was “inactive” in each case.
With `C[C@H](O)[C@H](O)[C@H]1CNc2nc(N)[nH]c(=O)c2N1`, the Potency entry in assay [1], in [2], in assay [3], in assay [4], in assay [5] and in [6] was “inactive” in each case. The Potency result (in assay [7]; in the assay with Aromatase (Homo sapiens)) was “inactive” in each case.
With `CCN(CC)CCOc1ccc2nc(N(C)C)sc2c1`, the Potency result in assay [1], in [2], in assay [3], in [4], in assay [5] and in assay [6] was “inactive” throughout. Also, the Potency entry (in [8]; with Aromatase (Homo sapiens)) was “inactive” each time. The Potency in [7] is 26.6 µM (active).
For `CC1CCC(NC(=O)N(CCCl)N=O)CC1` (centres undefined), the Potency result in assay [1], in assay [2], in assay [3], in [4], in assay [5] and in assay [6] was “inactive” in each case. The Potency entry (in [8]; with Aromatase (Homo sapiens)) was “inactive” each time. Besides, the Potency in assay [7] was 26.6 µM (active).
In the case of `CCCC(CCC)C(N)=O`, the Potency result in assay [1], in [2], in [3], in assay [4], in assay [5] and in [6] was “inactive” each time. Besides, the Potency entry (in assay [7]; in assay [9]; with Aromatase (Homo sapiens)) was “inactive” each time.
On to `NCCCNCCCCNC(=O)C(O)NC(=O)CCCCCCN=C(N)N` (centres undefined), for which the Potency result in [1], in [2], in [3], in assay [4], in [5] and in assay [6] was “inactive” each time. Moreover, the Potency result (in assay [7]; in assay [9]; in the assay with Aromatase (Homo sapiens)) was “inactive” in each case.
Consider `CCCC(=O)N1CCCN(c2nc(N)c3cc(OC)c(OC)cc3n2)CC1`, for which the Potency entry in assay [1], in [2], in [3], in assay [4], in assay [5] and in assay [6] was “inactive” in each case. In addition, the Potency result (in assay [9]; in [8]; with Aromatase (Homo sapiens)) was “inactive” each time.
On to `CCN(CC)CCOC(=O)c1ccc(N)cc1Cl`, for which the Potency result in assay [1], in assay [2], in assay [3], in assay [4], in assay [5] and in assay [6] was “inactive” throughout. Also, the Potency result (in assay [7]; in assay [9]; in the assay with Aromatase (Homo sapiens)) was “inactive” in each case.
Regarding `CCC(Oc1ccccc1)C(=O)N[C@@H]1C(=O)N2[C@@H]1SC(C)(C)[C@@H]2C(=O)O` (some centres undefined), the Potency entry in [1], in [2], in assay [3], in assay [4], in assay [5] and in [6] was “inactive” in each case. Moreover, the Potency entry (in assay [7]; in assay [8]; in the assay with Aromatase (Homo sapiens)) was “inactive” throughout.
For `C#CCC(Cc1cnc2nc(N)nc(N)c2n1)c1ccc(C(=O)N[C@@H](CCC(=O)O)C(=O)O)cc1` (some centres undefined), the Potency result in assay [1], in [3], in [4], in [6], in assay [7] and in [8] was “inactive” each time. Besides, in the assay with Aromatase (Homo sapiens), the Potency result was “inactive”. In addition, the Potency in assay [2] was 0.75 µM (active).
Turning to `CCCCCCCCCCCCCCCCCCOP(=O)([O-])OC1CC[N+](C)(C)CC1`, the Potency result in assay [1], in assay [2], in [3], in assay [4], in [6] and in assay [7] was “inactive” each time. The Potency result (in assay [8]; with Aromatase (Homo sapiens)) was “inactive” throughout.
As to `Cc1onc(-c2ccccc2)c1C(=O)N[C@@H]1C(=O)N2[C@@H]1SC(C)(C)[C@@H]2C(=O)O`, the Potency result in assay [1], in [2], in assay [3], in assay [4], in [6] and in [7] was “inactive” in each case. Also, the Potency entry (in assay [9]; in assay [8]; with Aromatase (Homo sapiens)) was “inactive” throughout.
As to `CC(=O)OCC(=O)[C@@]12OC3(CCCC3)O[C@@H]1C[C@H]1[C@@H]3CCC4=CC(=O)C=C[C@]4(C)[C@@]3(F)[C@@H](O)C[C@@]12C`, the Potency entry in [1], in [2], in assay [3], in assay [4], in assay [5] and in [6] was “inactive” in each case. Also, the Potency result in the assay with Aromatase (Homo sapiens) was “inactive”.

The values above are taken from PubChem BioAssay (Tox21).
